High-throughput results deposited in PubChem BioAssay by Broad Institute.
Wnt bcat act: Wnt/beta-catenin pathway activators, primary screen, cell-based, plate reader, single point; Wnt/beta-catenin reporter cell assay, activator; activation, % at 9.35 µM; 1.2% of 300,000 active; AID 743398, 2014; in the data active means activation above about 30%, passing the limit was not always enough; inconclusive means no clear call, values can overlap the other calls;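 further: 0% = neutral control wells and 100% = positive control wells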
esBAF inh: Bmi1 luciferase reporter increase in mESCs, primary screen, esBAF inhibitor project, mouse ES cells, Bmi1 luciferase knock-in, single point; reporter increase, % at 12.5 µM; 24 h; 100% = twice the neutral-well signal; 2% of 350,000 active; in the data active means activation above about 40%; inconclusive means no clear call, values can overlap the other calls;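 further: 0% = median of the plate's neutral control wells and 100% = double that signal; a rise in the Bmi1 reporter signal indicates esBAF inhibition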
HSF-1 act: HSF-1 activators, primary screen, NIH3T3-HGL cells, MG132 stress, luminescence, single point; NIH3T3-HGL HSF-1 luciferase reporter, 8 h; 100% = twice DMSO control signal; activation, % at 9 µM; 1.7% of 300,000 active; AID 504408, 2011;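 active means mean replicate activation of at least 50% with a set share of replicates each reaching 50%; inconclusive means only one of those two conditions met; inactive means mean below 50% and too few replicates reaching it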;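 further: 0% = median of the neutral control wells and 100% = twice that signal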
HSF1 inhib: HSF1 inhibitors in luciferase reporter cells, primary screen, cell-based, NIH3T3, luminescence; NIH3T3-HGL HSE-luciferase, MG132-induced, luminescence 8 h; stronger effect = lower value; activity change, negative = inhibition, % at 7.5 µM (by protocol); 0.77% of 300,000 active; AID 2098, 2009;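 active means more than half of replicate wells show activity change below -50%, luminescence cut by over half; inconclusive means some wells, but at most half, below -50%; inactive means no replicate well below -50%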;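 further: luciferase reports HSF-1 transcriptional activity via heat shock element; 0% = median of DMSO wells and -100% = zero luminescence signal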
MITF TRPM1 HTS: activators of MITF-driven TRPM1 promoter reporter, primary screen, cell-based, SK-MEL-5, luciferase, single point; activation, % at 12.5 µM; SK-MEL-5 TRPM1-promoter luciferase, 24 h; % of positive control, neutral wells = 0; 0.75% of 300,000 active;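 active means mean activation of at least 80% with every replicate also reaching 80%; inconclusive means mean reaches 80% but some replicate falls short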;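 further: 0% = neutral control wells and 100% = parthenolide positive control wells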
* = called active by the depositor; ! = not active in a repeat. Shown are actives, neighbours in structure and some others; about 3.9% of the full set was active somewhere.

`C[C@H](CO)N1C[C@H](C)[C@H](CN(C)C(=O)c2ccncc2)OCCCC[C@H](C)Oc2ccc(NC(=O)c3ccccc3)cc2C1=O` gave esBAF inh -1.
For Clc1ccc2c(N/N=C/c3cccc(Br)c3)ccnc2c1 the results were HSF-1 act 28, HSF1 inhib 8 and MITF TRPM1 HTS -83.
`O=C1c2ccccc2C(=O)N1OCCOCCOCCON1C(=O)c2ccccc2C1=O` gave Wnt bcat act 45*, esBAF inh -9, HSF-1 act -17, HSF1 inhib -5 and MITF TRPM1 HTS -10.
For C[C@@H]1CN([C@@H](C)CO)S(=O)(=O)c2ccc(-c3ccccc3F)cc2O[C@H]1CN(C)C(=O)C1CC1 the results were esBAF inh 4.
For O=C(NC(=S)NCCc1ccccc1)C1CCCCC1 the results were Wnt bcat act 2, esBAF inh 32, HSF-1 act 1, HSF1 inhib 7 and MITF TRPM1 HTS 4.
`CCCC(=O)Nc1ccc2c(c1)C(=O)N(C)[C@H]1CC[C@H](CC(=O)Nc3ccc(F)cc3)O[C@@H]1CO2` gave esBAF inh 2.
`COc1cccc(NC(=O)Nc2ccc3c(c2)OC[C@@H](C)NC[C@H](C)[C@@H](OC)CN(C)C3=O)c1` gave esBAF inh 9.
For Cc1cccc(S(=O)(=O)N[C@H]2CC[C@@H](CCNC(=O)Nc3cc(F)ccc3F)O[C@@H]2CO)c1 the results were esBAF inh 10.
`COc1ccc(NC(=O)N[C@H]2CC[C@@H](CCNC(=O)Cc3ccncc3)O[C@@H]2CO)cc1` gave esBAF inh 0.
Screening CNC(=O)C[C@H]1CC[C@@H]2[C@H](COc3ccc(NC(=O)c4cnccn4)cc3C(=O)N2C)O1 returned esBAF inh 1.
Screening Cc1cc(N/C=C/C(=O)c2cccs2)ccc1F returned Wnt bcat act 11, esBAF inh 69*, HSF-1 act 64*, HSF1 inhib 37 and MITF TRPM1 HTS 24.
`CCN1C(=O)CSc2ccc(C(=O)NCc3ccc(OC)cc3)cc21` gave esBAF inh 15, HSF-1 act 52*, HSF1 inhib 19 and MITF TRPM1 HTS -16.
O=[N+]([O-])c1ccc(Nc2ccc(F)cc2)nc1 was read as HSF-1 act 20, HSF1 inhib -2 and MITF TRPM1 HTS 10.
For CCC(=O)N(C)C[C@@H]1Oc2ncc(-c3ccc(C(=O)N(C)C)cc3)cc2C(=O)N([C@@H](C)CO)C[C@H]1C the results were esBAF inh -1.
`C[C@@H]1CCCCO[C@H](CN(C)S(=O)(=O)c2ccc(Cl)cc2)[C@@H](C)CN([C@H](C)CO)C(=O)c2cc(NS(=O)(=O)c3ccc(F)cc3)ccc2O1` gave esBAF inh -1.
O=C(Nc1nnc(Cc2ccc(F)cc2)s1)Nc1ccccc1F was read as Wnt bcat act 6, esBAF inh 8, HSF-1 act 0, HSF1 inhib 1 and MITF TRPM1 HTS 14.
Nc1c(C(=O)N2CCCC2)sc2nc(-c3ccccc3)ccc12 was read as Wnt bcat act 49*, esBAF inh 69*, HSF-1 act 16, HSF1 inhib 14 and MITF TRPM1 HTS 103*.
`CCOC(=O)CSc1nc2c(sc(=S)n2-c2ccccc2OC)c(=O)n1Cc1ccco1` gave esBAF inh -5, HSF-1 act 57*, HSF1 inhib 18 and MITF TRPM1 HTS -1.
For Cc1ccc(S(=O)(=O)NNC(=O)c2cnn(-c3ccc(Cl)cc3)c2C(F)(F)F)cc1 the results were Wnt bcat act -1, HSF-1 act 61*, HSF1 inhib 32 and MITF TRPM1 HTS -9.
Cc1ccc(NC(=O)c2sc(N)nc2C)cc1 was read as Wnt bcat act 7, esBAF inh 50*, HSF-1 act 6, HSF1 inhib 9 and MITF TRPM1 HTS 51.
`c1ccc(-c2nc3ccccc3[nH]2)cc1` gave Wnt bcat act 61*, esBAF inh 72*, HSF-1 act -66, HSF1 inhib -61* and MITF TRPM1 HTS 86*.
Fc1ccc2nc(Nc3nc4cc5c(cc4s3)OCCO5)sc2c1 was read as HSF-1 act -25, HSF1 inhib -11 and MITF TRPM1 HTS 85*.
For O=C(NNC(=O)c1ccccc1O)c1cccc(Br)c1 the results were Wnt bcat act 0, esBAF inh 46*, HSF-1 act -15 and HSF1 inhib 0.
Cc1cc(C)c2cc(C(=O)Nc3ccccc3)[nH]c2c1 was read as Wnt bcat act 25, esBAF inh 60*, HSF-1 act 37, HSF1 inhib 21 and MITF TRPM1 HTS 74.
`NC(=O)c1ccc(OCc2ccccc2)nc1` gave Wnt bcat act 2, esBAF inh 60* and MITF TRPM1 HTS 88*.
For Oc1ccccc1CNc1ccc(OC(F)(F)F)cc1 the results were Wnt bcat act 7, HSF-1 act -64, HSF1 inhib -60* and MITF TRPM1 HTS 39.
`Cn1sc(NC(=O)c2ccc(Cl)cc2)nc1=O` gave Wnt bcat act 21, esBAF inh 46*, HSF-1 act 48 and HSF1 inhib 22.
O=c1c2c(nc3cc(-c4cccc(F)c4)[nH]n13)CCC2 was read as Wnt bcat act 9, esBAF inh 1, HSF-1 act 52*, HSF1 inhib 16 and MITF TRPM1 HTS 4.
Cc1cccc(-n2cnc(C(=O)O)c2)n1 was read as Wnt bcat act -10, esBAF inh 1, HSF-1 act -7, HSF1 inhib -1 and MITF TRPM1 HTS 11.
For COc1ccc(-c2nsc3c(N4CCCCC4C)ncnc23)cc1 (configuration not stated) the results were Wnt bcat act -8, HSF-1 act -96, HSF1 inhib -95* and MITF TRPM1 HTS -86.
